This is a sample that favours compounds with a hit; in the whole collection about 4.8% have one here.
hgDAF12 agonist: activates the H. glycines DAF-12 receptor ligand-binding domain | 370,000 tested, 1.8% active | activation, % at 6.8 µM | HEK293 GAL4-hgDAF12 UAS-luciferase reporter, agonist luminescence; normalized to butyrate control;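 active means activation above a cutoff set at the mean of all screened compounds plus 3 SD, cut at about 10% in these data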;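 further: 0% = DMSO wells and 100% = sodium butyrate wells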
DAX1 inh-1: inhibitors of human orphan nuclear receptor DAX1 (NR0B1); P51843; HEK293 Gal4-DAX1 luciferase reporter, luminescence; inhibition, % at 6.75 µM; 340,000 tested, 0.99% active; AID 504766;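 active means inhibition above the mean over all tested compounds plus 3 SD, cut at about 4.2% in these data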;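 further: 0% = DAX1-transfected cells with DMSO and 100% = empty-vector control cells with DMSO; inhibition shows as a rise in luminescence from relieved DAX1 repression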
Target sequence (P51843 207-470 limits assumed): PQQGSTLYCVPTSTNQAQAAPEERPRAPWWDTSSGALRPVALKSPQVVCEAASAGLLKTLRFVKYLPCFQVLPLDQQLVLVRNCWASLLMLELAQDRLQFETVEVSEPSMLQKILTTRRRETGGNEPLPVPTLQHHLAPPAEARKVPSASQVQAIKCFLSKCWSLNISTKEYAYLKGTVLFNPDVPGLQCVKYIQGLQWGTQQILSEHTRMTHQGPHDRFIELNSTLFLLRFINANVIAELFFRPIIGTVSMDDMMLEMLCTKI
hcDAF12 agonist: H. contortus DAF-12 activation, primary screen | activation, % at 6.8 µM | HEK293 hcDAF-12 lit1-tk-luc reporter, luminescence; 0% DMSO, 100% Δ7-dafachronic acid | 370,000 tested, 1.4% active | AID 652067;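 active means activation above the mean of all tested compounds plus 3 SD, cut at about 5.5% in these data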;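 further: 100% = response to 3 µM Δ7-dafachronic acid high control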
DAX1 inh-2: DAX1 (NR0B1) inhibition, primary screen | HEK293T StAR-luciferase reporter, SF-1/DAX-1 repression relief | inhibition, % at 6.8 µM | 370,000 tested, 1.1% active | AID 652010;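 active means inhibition above the mean over all tested compounds plus 3 SD, cut at about 3.6% in these data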;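 further: 0% = DAX-1 cells with DMSO and 100% = cells lacking DAX-1 with DMSO; higher inhibition means more luminescence from relief of DAX-1 repression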
SMARCA2 act: activators of SMARCA2 function; MG213 cells, MMTV-luciferase reporter, dexamethasone, overnight; activation, % at 9.1 µM; 370,000 tested, 1% active; AID 652017; in the data active means activation above about 7.8%;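 further: 0% = vehicle wells and 100% = reference activator wells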
ssDAF-12 act: activates DAF-12 receptor from parasite S. stercoralis. HEK293 ssDAF-12/GRIP1 lit1-tk-luc reporter, luminescence; % of 3 µM dafachronic acid response. activation, % at 6.8 µM. 370,000 tested, 1% active;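 active means activation above the mean over all tested compounds plus 3 SD, cut at about 0.9% in these data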;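 further: 0% = DMSO-only wells and 100% = 3 µM delta7-dafachronic acid wells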
An asterisk follows results filed as active; ! = not confirmed by another sample.

Screening O=C(O)c1ccc(COc2ccccc2Cl)cc1 returned hgDAF12 agonist 6, DAX1 inh-1 0, hcDAF12 agonist -2, DAX1 inh-2 0, SMARCA2 act 0 and ssDAF-12 act -1.
For CCC1=NN2C(=N)/C(=C\c3cccn3-c3ccc(Br)cc3)C(=O)N=C2S1 the results were hgDAF12 agonist 1, DAX1 inh-1 4.7*, hcDAF12 agonist 0, DAX1 inh-2 0, SMARCA2 act 1 and ssDAF-12 act -1.
CC(=O)Nc1ccc(/C(C)=N/NC(=O)c2ccc(F)cc2)cc1 was read as hgDAF12 agonist 5, DAX1 inh-1 0, hcDAF12 agonist -1, DAX1 inh-2 0, SMARCA2 act 1 and ssDAF-12 act -1.
Screening O=C(CSc1nnc(-c2cccnc2)o1)Nc1ccccc1Br returned hgDAF12 agonist 2, DAX1 inh-1 2, hcDAF12 agonist 0, DAX1 inh-2 0, SMARCA2 act 3 and ssDAF-12 act -1.
`CCCCNc1c(-c2ccc(-c3cccc(Cl)c3)cc2)nc2ccccn12` gave hgDAF12 agonist 11*!, DAX1 inh-1 1, hcDAF12 agonist 1, DAX1 inh-2 2, SMARCA2 act 4 and ssDAF-12 act 0.
Screening Cc1cc(NC(=O)CCC(=O)N(CC(=O)NCC2CCCO2)c2ccc(F)c(Cl)c2)no1 (centres undefined) returned hgDAF12 agonist -1, DAX1 inh-1 4.2*, hcDAF12 agonist -2, DAX1 inh-2 0, SMARCA2 act -1 and ssDAF-12 act -1.
Screening Nc1ccc2c(=O)[nH][nH]c(=O)c2c1 returned hgDAF12 agonist 3, DAX1 inh-1 -1, hcDAF12 agonist -2, DAX1 inh-2 -1, SMARCA2 act -1 and ssDAF-12 act 0.
COc1ccc(C(=O)[C@H]2[C@H]3C(=O)N(c4ccc(C)cc4)C(=O)[C@H]3C3C=CC=NN32)cc1 (some centres undefined) was read as hgDAF12 agonist -2, hcDAF12 agonist 1, DAX1 inh-2 1, SMARCA2 act -1 and ssDAF-12 act -2.
For O=C(NCCc1ccccc1)c1ccc(NS(=O)(=O)c2ccc3[nH]c(=O)[nH]c3c2)cc1 the results were hgDAF12 agonist 6, DAX1 inh-1 2, hcDAF12 agonist 0, DAX1 inh-2 3.8*, SMARCA2 act 1 and ssDAF-12 act -1.
O=C(Nc1ccc(C(=O)O)cc1)/C(=C\C=C\c1ccccc1)NC(=O)c1ccccc1Cl was read as hgDAF12 agonist 4, DAX1 inh-1 0, hcDAF12 agonist 1, DAX1 inh-2 4.3*, SMARCA2 act 2 and ssDAF-12 act -1.
Screening CC12CCC(=O)N1C(C(=O)Nc1cc(Cl)ccc1N1CCOCC1)CS2 (centres undefined) returned hgDAF12 agonist -2, DAX1 inh-1 0, hcDAF12 agonist -1, DAX1 inh-2 0, SMARCA2 act -2 and ssDAF-12 act -1.
`COCCCNc1oc(/C=C/c2ccccc2)nc1C#N` gave hgDAF12 agonist 12*, DAX1 inh-1 3, hcDAF12 agonist 5, DAX1 inh-2 3, SMARCA2 act 2 and ssDAF-12 act 0.
For CC(=O)Nc1ccc(/C=C/c2nc3ccccc3o2)cc1 the results were hgDAF12 agonist 13*, DAX1 inh-1 4.5*, hcDAF12 agonist 4, DAX1 inh-2 2, SMARCA2 act 3 and ssDAF-12 act 0.
`CC(C)(C)Cc1c(-c2cccc(Cl)c2)nc2ccc(Cl)cn12` gave hgDAF12 agonist 3, hcDAF12 agonist 1, DAX1 inh-2 1, SMARCA2 act 0 and ssDAF-12 act 1.
Screening Cc1cc(C)c2c(n1)sc1c(=O)n(Cc3ccc(F)cc3)cnc12 returned hgDAF12 agonist -1, DAX1 inh-1 4.5*, hcDAF12 agonist 0, DAX1 inh-2 0, SMARCA2 act -7 and ssDAF-12 act 0.
For CC(=O)c1ccc(NC(=O)C2CCN(S(=O)(=O)c3cccc4cccnc34)CC2)cc1 the results were hgDAF12 agonist 2, DAX1 inh-1 -1, hcDAF12 agonist -1, DAX1 inh-2 -1, SMARCA2 act -1 and ssDAF-12 act -2.
`COc1ccc(NC(=O)c2nc[nH]c2C(=O)N2CCC(C)CC2)cc1` gave hgDAF12 agonist -1, DAX1 inh-1 2, hcDAF12 agonist -2, DAX1 inh-2 0, SMARCA2 act -1 and ssDAF-12 act -1.
Screening CCN1/C(=C/c2ccc3cc(C)ccc3[n+]2CC)Sc2cc(C)c(C)cc21 returned hgDAF12 agonist -13, DAX1 inh-1 -3, hcDAF12 agonist -6, DAX1 inh-2 -3, SMARCA2 act -8 and ssDAF-12 act -3.
`Cc1cc(Cl)c2oc(C(=O)N(C)Cc3cc(C)[nH]n3)c(C)c2c1` gave hgDAF12 agonist -2, DAX1 inh-1 1, hcDAF12 agonist -2, DAX1 inh-2 0, SMARCA2 act -1 and ssDAF-12 act -1.
Cc1ccc(/C=N/N2CCOCC2)s1 was read as hgDAF12 agonist 0, DAX1 inh-1 5.6*, hcDAF12 agonist 2, DAX1 inh-2 2, SMARCA2 act 1 and ssDAF-12 act -1.
COc1ccc(OCCOCCN2CCc3ccccc3C2)cc1 was read as hgDAF12 agonist 0, DAX1 inh-1 -1, hcDAF12 agonist 0, DAX1 inh-2 0, SMARCA2 act 2 and ssDAF-12 act 0.
Screening N#Cc1c(F)cccc1N1CCC(C#N)CC1 returned hgDAF12 agonist -1, DAX1 inh-1 0, hcDAF12 agonist -1, DAX1 inh-2 0, SMARCA2 act -4 and ssDAF-12 act -2.
COc1ccc(Cc2c(-c3ccc(F)cc3)nc3cc(C)c(Br)c(C)n23)c(C)c1 was read as hgDAF12 agonist 10, hcDAF12 agonist 5.7*, DAX1 inh-2 1, SMARCA2 act 1 and ssDAF-12 act 2.2*.
O=C(Nc1ccc(F)cc1)c1nc[nH]c1C(=O)O was read as hgDAF12 agonist 2, DAX1 inh-1 4.3*, hcDAF12 agonist 0, DAX1 inh-2 1, SMARCA2 act 0 and ssDAF-12 act -1.
Cc1cc(C)n(-c2nnc(N3CCN(c4ccc(F)cc4)CC3)nn2)n1 was read as hgDAF12 agonist 6, DAX1 inh-1 -1, hcDAF12 agonist 3, DAX1 inh-2 0, SMARCA2 act -2 and ssDAF-12 act -1.
`COc1cccc(OC)c1C(=O)N1CCN(Cc2c[nH]c3ccccc23)CC1` gave hgDAF12 agonist -1, DAX1 inh-1 2, hcDAF12 agonist 2, DAX1 inh-2 -1, SMARCA2 act 0 and ssDAF-12 act -1.
Cc1cc(Cl)c2oc(C(=O)N(CCO)Cc3ccccc3)c(C)c2c1 was read as hgDAF12 agonist 0, DAX1 inh-1 8.1*, hcDAF12 agonist 0, DAX1 inh-2 1, SMARCA2 act 0 and ssDAF-12 act -1.
For COc1ccc([N+](=O)[O-])c(OC)c1C(=O)NC(=O)Nc1nc(C)cc(C)n1 the results were hgDAF12 agonist -2, DAX1 inh-1 0, hcDAF12 agonist -2, DAX1 inh-2 -1, SMARCA2 act 1 and ssDAF-12 act -1.
